HEK cytotox: Cytotoxic Profiling in HEK 293 Cell Line of Diverse Libraries Using Quantitative High-Throughput Screening | HEK 293 viability, ATP luminescence (CellTiter-Glo), 48-72 h | Potency, µM (highest dose often 115 µM), inactives show at the highest dose activity change, negative = cytotoxicity, most hits filed as inhibitors | hit rate 6.6% among 94,000 | AID 1345083, 2018; further: nearly all actives have a fitted effect of over 60% in size
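Viability of HEK 293 cells, plated at 250 cells/well, was judged by cellular ATP after compound treatment for 48 or 72 hr. Luminescence was imaged 10 min after CellTiter-Glo addition at room temperature.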
FLuc inh: Firefly luciferase inhibition profiling of diverse chemical library using quantitative high-throughput screening | Luciferin 4-monooxygenase (Photinus pyralis), P08659 | purified P. pyralis luciferase, luminescence, biochemical | Potency, µM (highest dose often 115 µM), usual class: inhibitors | hit rate 2.5% among 76,000 | AID 1347043, 2019; further: nearly all actives have a fitted effect of over 65% in size
Target sequence (P08659 whole entry, looked up): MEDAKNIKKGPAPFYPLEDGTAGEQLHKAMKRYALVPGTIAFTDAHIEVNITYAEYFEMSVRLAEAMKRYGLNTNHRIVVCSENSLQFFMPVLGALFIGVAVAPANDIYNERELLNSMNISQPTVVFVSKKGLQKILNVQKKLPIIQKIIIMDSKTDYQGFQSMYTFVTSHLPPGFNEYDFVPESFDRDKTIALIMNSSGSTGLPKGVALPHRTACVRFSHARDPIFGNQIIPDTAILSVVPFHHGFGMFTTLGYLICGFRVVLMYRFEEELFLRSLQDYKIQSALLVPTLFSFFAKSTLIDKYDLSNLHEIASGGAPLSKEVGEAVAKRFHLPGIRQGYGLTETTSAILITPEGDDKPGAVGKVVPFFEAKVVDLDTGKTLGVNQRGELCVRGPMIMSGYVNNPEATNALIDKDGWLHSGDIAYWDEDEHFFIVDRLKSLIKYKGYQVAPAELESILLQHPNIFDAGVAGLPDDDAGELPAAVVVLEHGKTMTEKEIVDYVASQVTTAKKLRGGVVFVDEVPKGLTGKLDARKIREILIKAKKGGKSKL
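Cell-free enzyme assay, 10nM P. pyralis luciferase, luciferin and ATP each at 10uM. Inhibition profiled over a 6-point titration, read as luminescence.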
3T3 cytotox: Cytotoxic Profiling in NIH 3T3 Cell Line of Diverse Libraries Using Quantitative High-Throughput Screening | hit rate 4.3% among 94,000 | AID 1345082, 2018 | NIH 3T3 viability, CellTiter-Glo ATP luminescence, 48-72 h | Potency, µM (doses to about 96.7 µM), without a hit: at the highest dose activity change, negative = cytotoxicity, actives largely listed as inhibitors; further: nearly all actives have a fitted effect of over 55% in size
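Mouse fibroblast NIH 3T3 cells, 400 per well, received compound via pintool and were incubated for 48 or 72 hr prior to CellTiter-Glo ATP luminescence measurement.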
hNpr1 antagonist: Natriuretic polypeptide receptor (hNpr1) antagonism - Primary qHTS; Atrial natriuretic peptide receptor 1 (Homo sapiens), P16066; HEK293 hNpr1 GloSensor cGMP, ANP-stimulated luminescence; Potency, µM (top dose mostly 46.3 µM), inactives show at the top dose activity change, negative = inhibition, most hits filed as inhibitors; hit rate 1.6% among 76,000; AID 1347048, 2019; calls by dose curve; further: nearly all actives have a fitted effect of over 60% in size
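HEK293 cells stably expressing human Npr1 and cGMP GloSensor pGS-40F, loaded 2 h with 2% GloSensor reagent, given compound 30 min at room temperature. Luminescence read before and 20 min after 0.1 nM hNppA.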
* hit, by the source's call; i = inactive; ? = inconclusive; · = not tested or not shown; [ ] = dose if it differs, or a comment. This is a sample that favours compounds with a hit; in the whole collection about 11% have one here. Unless noted, the call rests on the fitted dose curve; in most records, active means well fitted curve in the direction sought with a large enough effect; inconclusive means small, poorly fitted or top-dose-only effect, or another doubt; inactive means no such curve, though single readings can be large; an effect the other way counts as inactive or inconclusive. On the % scale 0 is the no-effect control and ±100 the full control effect; potency means the concentration at half of the fitted maximal effect.

SMILES	HEK cytotox	FLuc inh	3T3 cytotox	hNpr1 antagonist
O=C(NCC(F)(F)F)c1cc(-c2cccc(C(F)(F)F)c2)c2cccn2n1	35.5µM*	·	?	·
FC(F)(F)c1cccc(C2=NOC3(CCCN(Cc4cccc5ccccc45)C3)C2)c1 (centres undefined)	?	i	?	8.0%
O=C(NCc1ccccc1Cl)c1nc2cccnc2n(CCc2ccccc2)c1=O	i	·	-5.3%	·
COc1ccc(-c2ccc(C(=O)N(C)c3ccccc3)cc2)nn1	22.4µM*	·	12.6µM*	·
O=C(NC1CC1)c1nc(-c2ccc(Cl)cc2Cl)c2ccccn12	35.5µM*	i	?	5.2%
COc1ncccc1-c1nc(-c2c(C)noc2C)cc2cc(C(C)C)oc12	89.1µM*	i	?	0.9%[70.6 µM]
Cc1ccccc1C(=O)NC[C@@H]1CC[C@H]2C[C@@H]1C2(C)C	?	i	?	-5.3%[70.6 µM]
N#CCCN1C[C@H]2COc3ccccc3[C@H]2N(C(=O)c2ccc(F)cc2)CCC1=O	-18.5%	·	?	·
Cc1nn2c(c1-c1ccccc1Oc1ccccc1)N(C(=O)C1CCC1)CCC2	89.1µM*	i	?	-5.5%[70.6 µM]
O=C(NCCn1cccc1-c1nc(-c2ccc3c(c2)OCO3)no1)C1(c2ccccc2)CC1	44.7µM*	20µM*	?	-14.3%
Cc1ccc(NC(=O)N2CCc3c(C(=O)NC(C)c4cccnc4)cccc32)cc1 (centres undefined)	?	0.398µM*	?	4.47µM*
CCOCCNC(=O)c1cc(-c2cccc(F)c2)nc2c1cnn2C	-29.0%[172 µM]	·	?	·
COC1C(=O)N(c2cccc(F)c2)C12CCN(S(=O)(=O)c1ccccc1C)CC2 (centres undefined)	?	i	?	-15.6%
CSc1ccc(-c2cccc(C(=O)NCCN[S+](=O)([O-])c3ccc(C)cc3)c2)cc1	39.8µM*	·	?	·
CCC1=C(C(=O)OC)C(c2ccc(C)cc2C)N2C(CC(=O)Nc3ccc(OC)cc3)=CSC2=N1 (centres undefined)	44.7µM*	i	?	-24.0%
O=C(c1ccccc1F)N1CCC2(CC1)Cc1ccccc1NC2=O	50.1µM*	i	?	0.0%
c1ccc(-c2ccnc(NCC3OCCc4ccccc43)n2)nc1 (centres undefined)	39.8µM*	44.7µM*	?	-10.7%
COc1ccccc1CC(=O)N1CCC2(CC1)N=C(c1ccc(Cl)cc1)NO2	44.7µM*	i	?	?
COc1ccc(S(=O)(=O)N2CCc3c(C(=O)NCCc4cccs4)cccc32)cc1	25.1µM*	i	-28.1%	?
CCN1CCN(c2nc3c(s2)CN(C(=O)Cc2cccnc2)CC3)CC1	?	i	?	-0.3%
CCC(=O)N1CCN(c2nc3c(s2)CC(C(=O)Nc2ccc(F)cc2C)CC3)CC1 (centres undefined)	?	i	-15.6%	-16.0%
CCC(=O)N1CCN(c2nc3c(s2)CC(C(=O)Nc2ccc(F)cc2)CC3)CC1 (centres undefined)	12.6µM*	i	31.6µM*	?
CC(=O)N1CCN(C(=O)C2CCCN2c2nccc(Nc3ccc(C)cc3)n2)CC1 (centres undefined)	-8.1%	·	i	·
O=C(C[C@@H]1CCNC[C@@H]1Cc1cc(-c2ccccc2)on1)NCc1cccnc1	-14.8%[172 µM]	i	3.1%[174 µM]	2.4%[70.6 µM]
CN1CCOc2c(C(=O)NCc3cnn(C)c3)cc(-c3cccnc3)cc21	?	i	35.5µM*	-15.2%[70.6 µM]
SMILES	HEK cytotox	FLuc inh	3T3 cytotox	hNpr1 antagonist
CCc1ccc(NC(=O)C2CCc3nc(N4CCN(C(=O)C(C)C)CC4)sc3C2)cc1 (centres undefined)	?	i	-18.8%	-27.1%
CNC(=O)c1cc(C2CC2)nc2onc(C3CCN(C(=O)COC)C3)c12 (centres undefined)	2.1%[172 µM]	·	3.2%[138 µM]	·
Cc1ccc(C)c(C(=O)Nc2cccc(-c3nnc4n3CCCC4)c2)c1	-6.3%	i	-25.6%	-13.7%
COc1cc(F)ccc1-c1cnc2n[nH]c(-c3ccccc3)c2n1	?	i	?	-16.0%[70.6 µM]
c1cc(Cn2ccc3c(N4CCOCC4)nc(-c4cncnc4)cc32)ccn1	?	i	10µM*	-1.8%[70.6 µM]
c1ccc2c(c1)CC(n1ccnc1-c1cc3n(n1)CCCNC3)C2	79.4µM*	i	?	-15.7%
O=C(c1nc2cccnc2n(Cc2ccccc2)c1=O)N1CCN(C(=O)C2CCCC2)CC1	-12.3%	·	-20.8%	·
COc1ccnc(-c2nnc3ccc(N(C)c4ccccc4)nn23)c1	44.7µM*	i	20µM*	-12.6%[70.6 µM]
COc1ccc(Nc2cc(-c3ccccc3OC)nc3c(C)noc23)cc1OC	?	i	20µM*	-17.2%[70.6 µM]
COc1ncccc1-c1cnc2n[nH]c(-c3ccc4c(c3)OCO4)c2n1	44.7µM*	i	44.7µM*	-19.0%[70.6 µM]
O=C(C1CCC1)N1CCNc2cnc(Nc3ccccc3)nc2C1	?	i	?	-29.2%[70.6 µM]
O=C(C1CCCC1)N1CCC2(CC1)CC(N1CCCCC1)CCO2 (centres undefined)	-12.1%	·	-28.0%	·
CNC(=O)c1cc(C)nc2onc(C3CCCN3C(=O)c3ccc(Cl)cc3)c12 (centres undefined)	-4.3%	·	-17.7%	·
CN(CC(=O)N1CCC(CCOc2ccc(F)cc2)C1)S(=O)(=O)c1ccc2c(c1)oc(=O)n2C (centres undefined)	35.5µM*	i	?	?
OC[C@@H]1CN(C2CCCC2)C[C@H]1c1nc(-c2ccncc2)no1	i	25.1µM*	-12.3%	-2.3%
O=C(Nc1ccc2c(c1)OCCO2)N1CCC(Cc2nc(-c3ccncc3)n[nH]2)CC1	-7.3%	79.4µM*	-31.1%	-22.3%
CC(C)Cn1nc2n(c1=O)CCN(S(=O)(=O)c1ccc(C(C)(C)C)cc1)CC2	?	i	?	-3.5%
c1ccc(CCN2CCNc3cc(N4CCN(c5ccccn5)CC4)ncc3C2)cc1	50.1µM*	i	28.2µM*	-4.4%[70.6 µM]
COc1ccc(C(=O)N2CCC3(CC2)N=C(c2ccccc2)NO3)cc1OC	6.7%	i	i	0.6%
COc1ccc(CNc2cc3c(cn2)CN(Cc2ccccc2)CCN3)cc1OC	63.1µM*	i	39.8µM*	0.3%[70.6 µM]
Cc1nc(-c2ccc(Cl)cc2)n(Cc2ccc(F)cc2F)c(=O)c1CCO	35.5µM*	i	?	0.9%
COc1ccc(F)cc1-c1ccc(CN2CCC(NC(=O)c3cccc(Cl)c3)C2)cc1 (centres undefined)	22.4µM*	·	22.4µM*	·
CC(=O)N1CCC(c2nnc3n2C(C(=O)NC2CCCCC2)CC3)CC1 (centres undefined)	i	·	i	·
